# Bioassay records (PubChem)
# In the library only some 12% were active in any assay of this set; here they are far more common.
# JMJD2A Tudor inh = JMJD2A Tudor domain (human) inhibition. Potency, µM (highest dose often 114 µM), without a hit: top-dose activity change, negative = inhibition, actives largely listed as inhibitors. AID 504339. O75164. AlphaScreen JMJD2A-Tudor / H3K4me3 peptide binding. 4.4% of 390,000 active; also: potency is read from the fitted curve at half-maximal effect; % is scaled to controls: 0 for no effect and ±100 for the full control effect; nearly all actives have a fitted effect of over 50% in size
# PI5P4Ka inh = inhibitors of human PI5P4K alpha | PI5P4Kalpha enzyme, ADP-Glo luminescence, 60 min; active compounds read low | AID 652105 | max response, % | 1.2% of 330,000 active; active = max response of -50% or lower; inconclusive = between -30% and -50%; inactive = -30% or higher; also: value at the top dose of about 77 µM; % is scaled to controls: 0 for no effect and ±100 for the full control effect
#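 Controls without substrate or without enzyme flank wells where PI5P4Kalpha converts substrate using 5 microM ATP (final). Incubation lasts 60 minutes at room temperature; ADP formed is read by ADP-Glo luminescence.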
# BAZ2B block = BAZ2B (human) inhibition; AID 504333; 4.4% of 360,000 active; AlphaScreen BAZ2B-H3K14Ac peptide displacement; Potency, µM (highest dose often 114 µM), without a hit: at the highest dose activity change, negative = inhibition, most hits filed as inhibitors; Q9UIF8; also: potency is read from the fitted curve at half-maximal effect; % is scaled to controls: 0 for no effect and ±100 for the full control effect; nearly all actives have a fitted effect of over 60% in size
#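 BAZ2B 50 nM plus b-H3(5-23)K14Ac 50 nM, PBS pH 7.4/0.01% Tween-20, 30 min RT; compound added (max 110 uM), 30 min RT; streptavidin donor/Ni-chelate acceptor beads 10 ug/mL final, 20 min dark; AlphaScreen read.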
# HP1b chromo inh = HP1-beta chromodomain-methylated histone interaction inhibition; P83916; AlphaScreen HP1-beta / biotin-H3K9me3 peptide binding; Potency, µM (titrated, usually from 114 µM), without a hit: at the top dose activity change, negative = inhibition, actives largely listed as inhibitors; 0.56% of 390,000 active; AID 540317; also: potency is read from the fitted curve at half-maximal effect; nearly all actives have a fitted effect of over 70% in size
#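 Compound inhibition of the preformed complex between 50 nM HP1-beta and 50 nM biotinylated H3K9me3 peptide was read by AlphaScreen. Buffer was PBS pH 7.4 with 0.01% Tween-20. Incubations ran 30 min at room temperature, with 10 ug/mL donor/acceptor beads.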
# PLK1 PBD inh = blocks phosphopeptide binding to human PLK1 polo-box domain; P53350; Plk1 PBD binding of FITC phosphopeptide, fluorescence polarization; Potency, µM, for inactives: max response, negative = inhibition, most hits filed as inhibitors; 2.8% of 360,000 active; AID 720504; also: potency is read from the fitted curve at half-maximal effect; series mostly up to about 57 µM; % is scaled to controls: 0 for no effect and ±100 for the full control effect; nearly all actives have a fitted effect of over 65% in size
# G9a inh = G9a (human) methyltransferase inhibition | G9a H3K9 monomethylation, AlphaScreen, 2 h | AID 504332 | Q96KQ7 | 8.8% of 350,000 active | Potency, µM (top dose mostly 102 µM), inactives show top-dose activity, negative = inhibition, hits mostly inhibitors; also: potency is read from the fitted curve at half-maximal effect; % is scaled to controls: 0 for no effect and ±100 for the full control effect; nearly all actives have a fitted effect of over 75% in size
#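 AlphaScreen read-out: biotin-H3K9 peptide (500 nM) methylation by 20 nM enzyme with 20 uM SAM, 2 h at room temperature after 15 min compound preincubation; anti-monomethyl H3K9 antibody plus donor/acceptor beads, 10 min dark.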
# Starred values were filed as active, the others as inactive; u = inconclusive; x = no result shown; [ ] = another dose, or the depositor's remark. Unless noted, calls follow the shape of the dose curve; as a rule, active = well fitted curve in the direction sought with a large enough effect; inconclusive = small, poorly fitted or top-dose-only effect, or another doubt; inactive = no such curve, though single readings can be large; an effect the other way counts as inactive or inconclusive.
SMILES,JMJD2A Tudor inh,PI5P4Ka inh,BAZ2B block,HP1b chromo inh,PLK1 PBD inh,G9a inh
Cc1ccc(S(=O)(=O)N2CCOCC(=O)NCCOCCNC(=O)COCC2)cc1,10.5%,-5.2,12.3%,21.0%,0.8%,23.3%[59 µM]
CC(c1nc2ccccc2c(=O)[nH]1)N1CCN(C)CC1 (stereo not drawn),70.8µM*,2.1,9.5%,u,u,u
O=C(NO)c1ccccc1O,-24.8%,4.8,u,53.3%,-1.4%,2µM*
CC(C)C(CCNC(=O)CC(Cc1ccccc1)c1ccco1)c1ccco1 (stereo not drawn),u,x,50.1µM*,0.1%,-17.2%,-26.2%[0.501 µM]
Cc1ccc(SCCNC(=O)CN(c2ccccc2)S(=O)(=O)N(C)C)cc1,7.9%,x,1.1%,29.0%,x,5.5%[59 µM]
CSc1nc(=S)cc(C)[nH]1,25.1µM*,u,3.2%,u,15µM*,x
Cc1nnc(SCc2ccccc2)n(N)c1=O,-9.2%,2.1,-2.1%,18.1%,-1.4%,12.2%
Cc1ccc(NC(=O)C2(C)CCN2C(=O)C2CCCCC2)cc1C (stereo not drawn),x,5.1,x,x,-10.2%,x
COc1cc(CN2CCC(C(=O)N3CCCC(C)C3)CC2)cc(Br)c1O (stereo not drawn),u,-3.3,22.4µM*,u,-9.1%,7.94µM*
COc1cccc2sc(N(CCN(C)C)C(=O)/C=C/c3cccs3)nc12,-33.3%,0.3,x,11.4%,4.2%,15.8µM*
CC(Oc1ccc(Cl)cc1Cl)C(=O)NCCCn1ccnc1 (stereo not drawn),9.9%[11.4 µM],-4.5,-8.2%,-6.5%,23.8µM*,-2.1%
COc1cccc(C2CC(c3c(-c4ccccc4)c4cc(Cl)ccc4[nH]c3=O)=NN2S(C)(=O)=O)c1OC (stereo not drawn),-15.1%,-0.2,-21.7%,10.5%,0.3%,39.8µM*
CC(C)c1ccc(S(=O)(=O)c2nnn3c2nc(NC2CCCC2)c2sccc23)cc1,-22.7%,x,-9.6%,-3.8%,x,-2.1%[59 µM]
O=C(Cn1c(-c2cccs2)cc2cc(Cl)ccc21)N1CCN(c2ccccc2)CC1,-10.9%,x,0.3%,23.1%,x,0.7%[59 µM]
COc1ccc(CN(C(=O)c2snc(C(N)=O)c2N)C(C(=O)NC2CCCC2)c2cc(OC)ccc2OC)cc1 (stereo not drawn),-18.1%[57.1 µM],5.6,-23.7%,22.3%,-6.3%,-8.9%
COC(=O)c1sc(N2C(=O)c3oc4ccccc4c(=O)c3C2c2cccs2)nc1C (stereo not drawn),-4.2%,-8.7,-3.8%,21.1%,-6.8%,14.1µM*
COc1ccc(OC)c(S(=O)(=O)N2CCN(Cc3ccccc3)CC2)c1,1.0%,3.5,-9.1%,28.3%,0.9%,x
COc1ccc(-n2c(Cc3cccn3C)nnc2SCC(=O)Nc2ccc(Cl)cc2)cc1,u,1.6,u,-24.5%,3.1%,u
CN(c1ccccc1)S(=O)(=O)CS(=O)(=O)N(C)c1ccccc1,-0.7%,-5.0,x,35.0%,-10.1%,x
CCc1c(C)nc2nc(NC(C)=O)[nH]n2c1=O,-27.8%,x,-10.1%,13.5%,-1.4%,u
Cc1ccc(S(=O)(=O)Nc2ccc3c(c2)n(C)c(=O)n3C)c(C)c1,-7.0%,1.6,-13.8%,21.4%[57 µM],-11.2%,x
Cc1ccc2nc(NNC(=O)c3ccc(S(=O)(=O)N4CCc5ccccc5C4)cc3)sc2c1,u,-3.6,4.47µM*,32.9%,-6.9%,-3.2%
O=C1/C(=C\c2ccccn2)SC(=S)N1Nc1ncc(C(F)(F)F)cc1Cl,56.2µM*,x,79.4µM*,-33.2%,u,10µM*
CCOc1ccc(N2C(=O)CC(N(Cc3ccco3)C(=O)CC)C2=O)cc1 (stereo not drawn),-33.3%,0.1,-6.4%,-0.1%,26.7µM*,x
COc1ccc(NC(=O)CN(C)CC(=O)Nc2cccc(C(C)=O)c2)cc1,10µM*,-4.1,35.5µM*,u,0.4%,4.47µM*
SMILES,JMJD2A Tudor inh,PI5P4Ka inh,BAZ2B block,HP1b chromo inh,PLK1 PBD inh,G9a inh
COc1ccc(/C=C2\CCCC3C2=NN(C(=O)CSc2ncn[nH]2)C3c2ccc(OC)cc2)cc1 (stereo not drawn),-31.1%,-7.8,-37.9%,16.8%,-0.5%,-15.5%[59 µM]
Cc1ccc(N2C(=O)[C@@H]3[C@H](C2=O)C2c4ccccc4C=CN2[C@@H]3C(=O)c2ccco2)c(C)c1 (stereo partly drawn),u,-21.9,-33.2%,-25.9%,26.7µM*,5.8%[2.33 µM]
Cc1cccc(NC(=O)CSC2=Nc3ccccc3C3=NC(CCC(=O)NCc4ccc(F)cc4)C(=O)N23)c1 (stereo not drawn),-11.0%,x,3.2%,20.5%,x,2.6%[59 µM]
CCN(C(=O)CN1CCN(c2ccc(O)cc2)CC1)c1c(N)n(Cc2ccccc2)c(=O)[nH]c1=O,u,-1.7,x,-12.0%,26.7µM*,8.91µM*
COCCCNC(=O)Cn1c(=O)n(-c2cccc(C)c2)c(=O)c2c3c(sc21)CN(C(C)=O)CC3,-7.3%,x,-1.0%,15.1%,x,-5.4%[59 µM]
COc1ccc(/C=N/N2CCOCC2)cc1O,-0.3%,-6.5,-0.1%,33.9%,-1.0%,-17.4%[59 µM]
COc1ccc(N2CCN(CCC(O)c3ccc4ccccc4c3)CC2)cc1 (stereo not drawn),50.1µM*,1.9,21.7%,u,-7.8%,39.8µM*
CCc1noc(-c2ccc(N3CCC(C)CC3)c([N+](=O)[O-])c2)n1,-10.9%,x,-14.8%,26.9%,x,-2.3%[59 µM]
COc1ccc(NC(=O)CCS(=O)(=O)c2ccc(Br)s2)cc1,-29.7%,8.1,u,-31.5%,-23.4%,17.8µM*
CCC(C)c1ccc(NC(=O)CN(C)CC(=O)Nc2cccc(OC)c2)cc1 (stereo not drawn),5.4%,-1.2,50.1µM*,35.0%,3.3%,50.1µM*
O=C(N/N=C/c1ccc(O)c(O)c1)c1cccc(S(=O)(=O)N2CCCCC2)c1,u,-6.2,u,5.4%,-13.6%,50.1µM*
O=C(CCc1ccc(O)c(O)c1)N/N=C/c1cc2c(cc1[N+](=O)[O-])OCO2,39.8µM*,u,44.7µM*,u,u,3.55µM*
CC(=O)NC(c1ccccc1)c1cc(Cl)c2cccnc2c1O (stereo not drawn),u,-2.3,35.5µM*,32.4%,-14.2%,x
CC(C)(C)NC(=O)C(c1ccc(F)cc1)N(CCc1ccccc1)C(=O)c1ccn[nH]1 (stereo not drawn),28.2µM*,u,-17.6%,-17.3%,26.7µM*,24.5%[12.7 µM]
CC(C)CCN1C(=O)c2cccc3c(N)ccc(c23)C1=O,98.3%,8.6,x,188.2%,5.32µM*,x
CCOc1ccc2nc(N(CCN(C)C)C(=O)/C=C/c3cccs3)sc2c1,5.8%,7.7,-29.3%,31.4%,7.0%,u
COc1ccccc1CNc1ncncc1-c1ccccc1OC,x,x,x,x,x,-25.1%[0.501 µM]
CC[n+]1ccc(C)c2cc(S(=O)C(F)(F)F)ccc21 (stereo not drawn),-28.9%,x,-5.3%,-10.6%,-4.6%,u
CCN(CC)S(=O)(=O)c1ccc(Cl)c(C(=O)Nc2ccc(Cl)cc2[N+](=O)[O-])c1,u,-5.9,u,u,-9.4%,8.91µM*
CCCC(=O)N1CCCC1(C)C(=O)Nc1cc(C)ccc1C (stereo not drawn),x,-3.6,x,x,0.2%,x
CCCCCC(=O)Nc1cccc(C2=NOC3(C2)C[C@H](C(N)=O)N(C(=O)COc2ccc(Cl)cc2)C3)c1 (stereo partly drawn),-31.2%,1.3,-18.9%,12.9%,-16.6%,-6.6%[12.7 µM]
O=C(Cc1cccc(NC(=O)C2CCN(C(=O)CCc3ccccc3)CC2)c1)Nc1cccc(C(=O)N2CCCC2)c1,-21.4%,-2.3,-9.9%,15.5%,-5.6%,13.1%[0.501 µM]
CC1(C)Cc2c(sc3ncnc(NN)c23)CO1,50.1µM*,-2.4,79.4µM*,20.5%,4.9%,19.3%
